This is part of a sample that, as a whole, favours compounds with a hit. Of some 83,000 tested, about 20% had one in any assay.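 Method: cells in 96-well plates; compound added at one concentration; 48 h incubation; percent growth measured; values under 10 scored active.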 Values without a mark were called inactive. The source made the active and inactive calls.
Experiments:
Assay in all cases: NCI-60 one-dose screen, 48 h (100 = growth as untreated, 0 = no growth, -100 = all killed)
Details in all cases: 10 µM unless noted
NCI-H23 lung = tested on: NCI-H23 lung
NCI-H226 lung = tested on: NCI-H226 lung
NCI-H322M lung = tested on: NCI-H322M lung
HOP-62 NSCLC = tested on: HOP-62 NSCLC
NCI-H460 lung = tested on: NCI-H460 lung
HOP-92 NSCLC = tested on: HOP-92 NSCLC
NCI-H522 lung = tested on: NCI-H522 lung
A549/ATCC NSCLC = tested on: A549/ATCC NSCLC
786-0 renal = tested on: 786-0 renal
COLO 205 colon = tested on: COLO 205 colon
DU-145 prostate = tested on: DU-145 prostate
K-562 leukemia = tested on: K-562 leukemia
MALME-3M melanoma = tested on: MALME-3M melanoma
MDA-MB-231 breast = tested on: MDA-MB-231 breast
RXF 393 renal = tested on: RXF 393 renal
SF-268 CNS = tested on: SF-268 CNS
SF-295 CNS = tested on: SF-295 CNS
SF-539 CNS = tested on: SF-539 CNS
UACC-257 melanoma = tested on: UACC-257 melanoma
M14 melanoma = tested on: M14 melanoma

SMILES | growth (NCI-H23 lung) | growth (NCI-H226 lung) | growth (NCI-H322M lung) [%] | growth (HOP-62 NSCLC) | growth (NCI-H460 lung) | growth (HOP-92 NSCLC) | growth (NCI-H522 lung) | growth (A549/ATCC NSCLC) | growth (786-0 renal) | growth (COLO 205 colon) | growth (DU-145 prostate) | growth (K-562 leukemia) | growth (MALME-3M melanoma) [%] | growth (MDA-MB-231 breast) | growth (RXF 393 renal) | growth (SF-268 CNS) [%] | growth (SF-295 CNS) | growth (SF-539 CNS) | growth (UACC-257 melanoma) [%] | growth (M14 melanoma)
O=c1c2cc(F)ccc2sc2c(NCCCNCCO)nc3ccccc3c12 | 66.9% | 80.8% | 50 | 46.5% | -71.3% (active) | 3.78% (active) | 20.4% | 33.9% | 51.9% | -56.4% (active) | 8.53% (active) | -44.3% (active) | 69.5 | -33.1% (active) | 44.8% | 41.6 | 65.3% | -24.1% (active) | 91.2 | -79% (active)
COc1ccc(C(=O)C[C@]2(O)C(=O)Nc3c(Cl)ccc(Cl)c32)cc1 | 44.3% | 58.8% | 47.5 | 40.4% | 10.1% | 62.1% | 13.4% | 53.4% | 55.9% | 7.6% (active) | 21.7% | 13.6% | 51.1 | 49% | -3.05% (active) | 61.9 | 4.67% (active) | -11.6% (active) | 63.9 | 5.9% (active)
COc1cc(CNS(=O)(=O)c2ccc(C)cc2)ccc1OCc1cn(-c2ccccc2)nn1 | 83% | 81.5% | 92.8 | 97% | 97.1% | 68.4% | 76.5% | 90.7% | 95.2% | 108% | 103% | 73.4% | 99.7 | 95.4% | 99.9% | 98.2 | 93.5% | 94.6% | 82.3 | 99.2%
CC1=C(C)C(=O)C(Nc2cccc(C(=O)OC(C)(C)C)c2)=C(Br)C1=O | 85.9% | 86.5% | 91.1 | 92.6% | 99.7% | -32.5% (active) | 67.4% | 95.6% | 96.2% | 114% | 109% | 0% (active) | 88.3 | -36.1% (active) | 94.9% | 93.7 | 101% | 94.7% | 87.3 | 95.1%
COc1cccc2c(=O)c3c(sc12)c(NCCCN)nc1ccccc13 | 59.7% | 63.4% | 64.4 | 53.2% | -30.1% (active) | 45.7% | 56.5% | 36.3% | 68.2% | -24.6% (active) | 33.1% | -7.71% (active) | 90.9 | 10.3% | 61% | 61.4 | 72.8% | 56.1% | 94.1 | 33.9%
COc1nc2ccccc2cc1-c1nc2c(cnn2-c2ccc(Br)cc2)c(=O)[nH]1 | 25.2% | 39.7% | 36.5 | 24.4% | 13.6% | 39% | 2.63% (active) | 39.9% | 15.5% | -50.2% (active) | 24.5% | 16.3% | 52.6 | 66.9% | -7.26% (active) | 41.3 | 16.9% | -31.7% (active) | 46.9 | -7.56% (active)
Nc1ccccc1-c1cc2c(c3c1[nH]c1ccccc13)CCCCC2 | 90.5% | 117% | 99 | 105% | 97.2% | 105% | 84.8% | 95.8% | 89.3% | 101% | 102% | 98% | 117 | 90.3% | 113% | 97.2 | 103% | 116% | 105 | 92.5%
CCCCC1CCCC12NC(=O)NC2=O (stereo not given) | 99.3% | 88.5% | 98.3 | 99.3% | 117% | 93.6% | 106% | 117% | 105% | 120% | 109% | 127% | 100 | 107% | 113% | 99.5 | 109% | 113% | 112 | 109%
Cc1ccc(C(=O)NN2C(=O)CSC2c2ccc(Cl)cc2)cn1 (stereo not given) | 84.1% | 82.4% | 119 | 82.2% | 101% | 71.1% | 84.3% | 100% | 107% | 105% | 125% | 89.8% | 140 | 88.8% | 95.2% | 101 | 66.9% | 101% | 110 | 97.8%
CC(=O)CC(c1cccs1)c1c(-c2ccccc2)[nH]c2ccccc12 (stereo not given) | 66% | 84.3% | 91.4 | 89.5% | 98.4% | 72.6% | 80.6% | 91.3% | 98.9% | 107% | 103% | 77.2% | 104 | 86.9% | 99.9% | 85.6 | 80.4% | 98.9% | 103 | 94.5%
O=C(Cc1ccc(F)c(Cl)c1)Nc1cc(C2(C(F)(F)F)CC2)nn1Cc1ccccc1 | 55.3% | 43.2% | 89.6 | -32.7% (active) | 79% | -19.5% (active) | 58.2% | 60.3% | 34.6% | 66.3% | 89.8% | 77.1% | 60.4 | 14.1% | -23.5% (active) | 17.1 | 24.8% | 50.6% | 91.1 | 70.8%
CC(C)C(=O)Nc1ccc(-c2nc(-c3cccc(OCCN4CCOCC4)c3)c(-c3ccnc(Br)c3)[nH]2)cc1 | 55.6% | 76.4% | 67.8 | 55.2% | 63.6% | 61.3% | 68.7% | 63% | -19.3% (active) | 43.3% | 71.5% | 2.82% (active) | 33.6 | 57.6% | -35.3% (active) | 60.3 | -57.7% (active) | 24.3% | 56.6 | 59.7%
COc1cc(C2CC(c3cccc(Br)c3)=NN2C(C)=O)cc(OC)c1OC (stereo not given) | 24.8% | 28% | 33 | 43.7% | 9.31% (active) | 78.3% | -13.8% (active) | 29.1% | 40.7% | 2.52% (active) | 20% | 49.2% | 54.2 | 4.94% (active) | 33.3% | 55.3 | 0.219% (active) | -5.96% (active) | 81.7 | 8.38% (active)
NCCOc1ncccc1/C=C1\C2C=CC=CC2C2C=CC(F)=CC12 (stereo not given) | 2.79% (active) | -26.2% (active) | 64.5 | 10.5% | -22% (active) | 28.9% | 47.8% | -56.5% (active) | 1.24% (active) | 27.2% | 6.22% (active) | 8.35% (active) | 39.2 | 37.4% | 39.9% | 32.3 | -2.83% (active) | 11.1% | 71.7 | 18.8%
c1ccc(Nc2cc(-c3cccnc3)[nH]n2)cc1 | 105% | 94.1% | 95.5 | 84% | 111% | 94.4% | 89.5% | 93.3% | 98.1% | 106% | 100% | 101% | 118 | 107% | 107% | 85.8 | 97.6% | 70.2% | 100 | 117%

From PubChem BioAssay (NCI)
